Compound activity as filed in PubChem BioAssay.
NPR1 activator: GC-A (human) enzyme activation. P16066. HEK293 GC-A cells, cGMP TR-FRET, EC30 ANP; 0% at EC30 ANP, 100% saturating ANP. activation, % at 10 µM. hit rate 0.14% among 370,000. AID 1671463; in the data active = activation above about 40%
proKLK7 act: activates the human kallikrein-7 zymogen. AID 652039. hit rate 0.9% among 370,000. activation, % at 7 µM. purified proKLK7, EDANS-DABCYL substrate fluorescence; 100% is mature enzyme control, 0% vehicle;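 active = activation above the mean of all tested compounds plus 3 SD, computed per campaign excluding outliers beyond control limits, cut at about 13% in these data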
Target sequence (P49862 whole entry, looked up): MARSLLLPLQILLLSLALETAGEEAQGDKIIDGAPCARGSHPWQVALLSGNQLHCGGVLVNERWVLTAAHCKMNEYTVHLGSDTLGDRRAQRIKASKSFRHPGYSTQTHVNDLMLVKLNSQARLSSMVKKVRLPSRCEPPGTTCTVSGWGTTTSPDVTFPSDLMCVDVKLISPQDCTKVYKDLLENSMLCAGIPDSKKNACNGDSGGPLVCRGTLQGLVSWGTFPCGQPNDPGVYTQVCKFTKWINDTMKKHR
GC-B act: GC-B (human) receptor activation. P20594. HEK293-GC-B cells, CNP EC30, cGMP TR-FRET; 0% at EC30 CNP, 100% saturating CNP. activation, % at 10 µM. hit rate 0.11% among 370,000. AID 1920062;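 active = activation at 10 µM reaching about 35% in either raw or pattern-adjusted values, limit read from the data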
ADAM10 inh: ADAM10 inhibition, QFRET primary screen. recombinant ADAM10, EDANS/DABCYL FRET peptide cleavage, 3 h. O14672. hit rate 0.62% among 370,000. inhibition, % at 7 µM;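 active = inhibition above a per-campaign cutoff equal to the mean of compounds falling between control-based bounds plus 3 SD, cut at about 20% in these data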;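 note: 0% = DMSO wells while the 100% control is not disclosed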
ADAM17 inh: inhibits human ADAM17 | P78536 | recombinant ADAM17, EDANS/DABCYL FRET peptide cleavage | inhibition, % at 6.95 µM | hit rate 0.83% among 370,000 | AID 720648;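 active = inhibition above the mean of compounds lying between control limits plus 3 SD, set per campaign, cut at about 8.5% in these data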;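 note: 0% = DMSO-only wells as the low control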
KLK7 act conf: proKLK7 activation, confirmation; hit rate 68% among 3,200; purified proKLK7, EDANS-DABCYL substrate fluorescence; scaled: vehicle 0, mature enzyme 100; activation, % at 7 µM; shares compounds with proKLK7 act;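 active = activation, as change over the incubation, above the mean of all tested compounds plus 3 SD, cut at about 13% in these data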
EDANS interfere: optically interferes with EDANS-DABCYL signal, flagging KLK7 hits | EDANS-DABCYL substrate fluorescence interference, no enzyme, 4 h; solvent 0%, active enzyme control 100% | activation, % at 7 µM | hit rate 80% among 3,200 | shares compounds with proKLK7 act;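 active = activation above the all-compound mean plus 3 SD, ignoring values outside control-based bounds, cut at about 4.8% in these data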;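 note: value is the 4 h activation minus the activation read at time zero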
* hit, by the source's call; i = inactive; x = no result given. Only some compounds are listed: those with a hit (about 2.2% of all), similar ones and a draw of the others.

SMILES	NPR1 activator	proKLK7 act	GC-B act	ADAM10 inh	ADAM17 inh	KLK7 act conf	EDANS interfere
COc1cc(/C=C2/SC(=NCc3ccccc3)N(Cc3ccccc3)C2=O)ccc1O	-0.3	-1.2	-5.0	7.8	3.8	x	x
O=C(CNC(=S)N(Cc1ccccc1)Cc1cccs1)NCc1ccc(F)cc1	-2.8	-0.5	1.7	2.4	-2.0	x	x
COC(=O)C1CN(Cc2ccccc2)CCS(=O)(=O)N1Cc1cn(Cc2ccccc2)nn1 (configuration not stated)	2.1	0.6	-1.0	-1.8	-1.7	x	x
Cc1ccc(-n2nc3ccc(N)cc3n2)c(C)c1	7.9	40.1*	-6.8	i	-228.1	76.6*	76.3*
Cc1ccc(S(=O)(=O)ON2C(=O)c3cccc4cccc(c34)C2=O)cc1	-4.0	19.0*	-0.6	-13.4	-1.3	-31.9	38.6*
CCCCc1cc(=O)oc2c(CN3CCCC3)c(O)c(Cl)cc12	7.0	63.3*	10.1	i	i	70.9*	82.4*
O=C(NC1CC1)c1cc2c(s1)-c1ccccc1OC2	20.9	47.4*	1.8	i	i	74.8*	86.8*
CC[C@@H](CCCc1ccc(OC)cc1)CCC(=O)N(c1ccccc1)c1ccccc1	3.1	0.6	9.9	-2.5	-0.2	x	x
O=C(NC1CCN(Cc2ccccc2)CC1)c1ccc(Cn2c(=S)[nH]c3ccc(N4CCOCC4)cc3c2=O)cc1	-0.1	-7.4	-2.3	-57.2	-26.9	x	x
CS(=O)(=O)NN1C(=O)c2ccccc2NC1c1ccccc1F (configuration not stated)	0.5	35.2*	0.3	i	-212.6	4.1	8.2*
CC(=O)c1cc(-c2ccccc2)c(=O)n2c1CCC2	-2.7	0.6	-3.3	-8.4	-1.0	x	x
Cc1nn(-c2ccccc2)c2nc(N)c(C(N)=O)cc12	18.2	14.4*	27.2	i	-264.0	15.0*	17.1*
Nc1ncnc2c1nc(Br)n2[C@@H]1O[C@@H]2COP(=O)(O)O[C@H]2[C@H]1O	3.8	-0.2	5.7	-3.8	-7.6	x	x
Cc1ccccc1NC(=O)N(C)[C@H]1C[C@H]2c3[nH]c4c(-c5ccc6c(c5)OCO6)cccc4c3CCN2C[C@H]1[C@H](C)O	-4.2	-0.1	-6.8	-16.1	-3.3	x	x
NNC(=O)c1cccn(Cc2cccc(C(F)(F)F)c2)c1=O	0.6	6.3	3.9	-5.1	-5.5	x	x
COc1ccc(C2Nc3ccccc3C(=O)N2NS(=O)(=O)c2ccccc2)cc1OC (configuration not stated)	1.6	16.7*	0.2	-240.8	-81.9	4.1	9.0*
Fc1cccc(Nc2nc3ccccc3n3nnnc23)c1	0.2	0.0	-6.4	-21.8	0.9	x	x
COc1ccc(N2C3=C(C(=O)CC(C)(C)C3)C(c3ccccc3OC)C3=C2CC(C)(C)CC3=O)cc1	-19.0	22.5*	-12.0	-492.7	-175.7	-27.0	-21.1
CC(C)(C)CCN1CCC[C@H](NC(=O)COc2ccc(F)c(Cl)c2)C1	-3.2	x	-10.7	-7.3	-5.3	x	x
COC(=O)C1CN(C2CCCC2)CCS(=O)(=O)N1Cc1ccc(F)cc1 (configuration not stated)	5.4	-0.1	0.6	0.8	-3.0	x	x
NC(=O)N/N=C/c1cc(Br)ccc1OCC(=O)NCc1ccccc1	-27.6	0.0	-14.5	-8.7	-3.0	x	x
CCC1CCc2sc(C(=O)Nc3cc(S(=O)(=O)N4CCOCC4)ccc3OC)cc2C1 (configuration not stated)	-0.7	x	-2.5	3.6	0.8	x	x
COc1ccc(NC(=O)N(C)[C@H]2C[C@H]3c4[nH]c5ccccc5c4CCN3C(=O)[C@H]2CO)cc1	3.6	24.4*	8.8	i	-233.9	2.7	3.2
CC(NCc1ccco1)C(=O)N1CCN(c2ccc(F)cc2)CC1 (configuration not stated)	-2.2	0.1	2.3	4.8	-0.1	x	x
O=C(c1cc2c(=O)n3ccccc3nc2s1)N1CCN(Cc2ccc3c(c2)OCO3)CC1	-3.1	-4.1	-9.0	i	-265.3	x	x
SMILES	NPR1 activator	proKLK7 act	GC-B act	ADAM10 inh	ADAM17 inh	KLK7 act conf	EDANS interfere
OC(c1ccc(Cl)cc1)c1ncc(-c2ccccc2F)[nH]1 (configuration not stated)	3.5	-0.3	2.9	-10.5	0.0	x	x
O=C1NC(c2cccc(OCc3ccccc3)c2)Nc2ccccc21 (configuration not stated)	0.8	14.5*	4.1	i	-340.9	-22.6	-29.2
Cc1c(Cc2ccccc2)c(=O)oc2cc(O)cc(O)c12	18.0	55.2*	9.1	i	-489.2	63.5*	76.2*
CCCOc1ccccc1C(=O)N(Cc1cccc(Br)c1)C1CCS(=O)(=O)C1 (configuration not stated)	-14.4	0.7	-7.6	-5.4	2.2	x	x
CN1c2ccccc2-c2nc3ccccc3n2C1c1ccccn1 (configuration not stated)	-11.5	34.0*	-11.5	i	i	7.0	3.1
N#Cc1cnn2ccc(-c3ccc4c(c3)CCC4)nc12	4.7	95.0*	-2.0	i	i	57.2*	76.2*
O=C(NCCc1ccccc1)OCc1cn(Cc2ccc(Cl)cc2)nn1	3.6	0.2	11.1	-5.3	-6.2	x	x
CSc1ccc(/C=C/C(=O)OCC(=O)NC2CCCC2)cc1	0.9	18.5*	3.0	i	-291.7	-1.6	3.5
COc1ccc(C2Nc3ccccc3C(=O)N2Cc2cccnc2)cc1COc1c(C)cccc1C (configuration not stated)	-12.1	x	-10.9	i	-271.5	x	x
COc1ccc2nc3cc(Cl)ccc3c(Nc3cc(C(C)C)c(O)cc3C)c2c1	-44.0	20.1*	-13.1	-83.2	-44.7	-0.4	2.3
CN(C)c1oc(-c2cccs2)nc1C#N	4.6	38.7*	-6.8	i	i	65.3*	81.9*
COc1ccc2c(c1)[C@@]1(NCCc3c1[nH]c1ccc(OC)cc31)C(=O)N2	0.9	-0.5	1.8	2.8	1.0	x	x
Cc1ccc2cc3cc(C(=O)NCCN4CCOCC4)oc3nc2c1	1.9	13.2*	3.4	i	-317.7	14.4*	12.6*
Cc1ccc(-c2cnc3cccnn23)cc1F	-3.4	22.8*	-2.1	i	-276.2	5.0	7.6*
CCC1CCCCN1Cc1c(O)ccc2c(=O)c(-c3ccccc3OC)coc12 (configuration not stated)	0.3	34.6*	1.4	i	-481.0	50.6*	71.1*
CNC(=O)OCc1cocc1COC(=O)NC	-1.8	42.5*	0.3	1.3	0.8	0.3	0.3
